Test results published in PubChem BioAssay (NCATS).
Results filed as inconclusive are left out. A call without a number means that no potency is given here. Calls of active or inactive are those of the source. The call rests on the fitted dose curve; in most records, active means well fitted curve in the direction sought with a large enough effect; inconclusive means small, poorly fitted or top-dose-only effect, or another doubt; inactive means no such curve, though single readings can be large; an effect the other way counts as inactive or inconclusive.

Assays:
[1] = S16 Schwann cell viability assay (CellTiter-Glo assay) (AID 624031);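 further: cellular ATP luminescence as a viability measure; series mostly up to about 58 µM; nearly all actives have a fitted effect of over 70% in size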
Summary of the method: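 Native S16 Schwann cells (rat), serum-containing medium, overnight attachment then 24 h drug exposure at 37 °C/5% CO2. CellTiter-Glo ATP signal; normalized to cell-free and vehicle wells.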

[2] = biological target: Tyrosyl-DNA phosphodiesterase 1 (Homo sapiens) (UniProt Q9NUW8); assay: Confirmation Assay for Inhibitors of Tyrosyl-DNA Phosphodiesterase (TDP1) (AID 489007); conditions: recombinant human TDP1 enzymatic activity, dose-response; further: potency means the concentration at half of the fitted maximal effect; nearly all actives have a fitted effect of over 40% in size
Summary of the method: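 Confirmation of primary-screen follow-ups in a qHTS format. Substrate cleavage by Tdp1 (1 nM) of a 3'-phosphotyrosine-FITC, 5'-biotin oligo (15 nM) was monitored as decreased AlphaScreen signal after a 5 min room-temperature reaction.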

Sequence of Tyrosyl-DNA phosphodiesterase 1 (Homo sapiens) (Q9NUW8 whole entry, looked up): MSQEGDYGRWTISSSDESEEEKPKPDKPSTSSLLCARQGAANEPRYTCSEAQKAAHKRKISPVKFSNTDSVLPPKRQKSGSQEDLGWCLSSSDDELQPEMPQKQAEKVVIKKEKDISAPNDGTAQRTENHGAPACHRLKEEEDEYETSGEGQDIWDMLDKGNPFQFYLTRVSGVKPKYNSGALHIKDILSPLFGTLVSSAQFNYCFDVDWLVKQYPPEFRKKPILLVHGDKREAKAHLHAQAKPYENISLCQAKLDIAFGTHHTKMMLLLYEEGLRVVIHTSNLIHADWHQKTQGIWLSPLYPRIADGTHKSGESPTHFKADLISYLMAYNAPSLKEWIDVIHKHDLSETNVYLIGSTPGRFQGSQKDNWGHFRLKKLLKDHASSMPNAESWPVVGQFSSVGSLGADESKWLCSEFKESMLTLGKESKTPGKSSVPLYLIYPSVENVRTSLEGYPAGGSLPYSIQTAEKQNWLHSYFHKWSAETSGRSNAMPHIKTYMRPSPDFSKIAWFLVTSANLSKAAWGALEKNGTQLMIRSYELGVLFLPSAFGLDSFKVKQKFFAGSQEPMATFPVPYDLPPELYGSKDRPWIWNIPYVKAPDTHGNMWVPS

Row | Structure (SMILES) | Potency [1] | Potency [2]
1 | CC1(C)[C@@H]2CC[C@]1(C)[C@@H](OC(=O)CSC#N)C2 | inactive | 
2 | O=C(O)[C@@H](O)[C@@H](O)[C@H](O)[C@H](O)CO | inactive | 5.01 µM (active)
